Test results: the supplement of paper PMC6555819

tested on: VDR:RXRa (NR concentration 270 nM, RXRa partner concentration 90 nM); assay: PBM binding z-score (relative to random genomic background probes); higher = stronger binding; sequences stand for … in GC…GCGATTGACAGCGTAGAATGAAGG
Experimental: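 Protein-binding microarray (Agilent 4x180K custom design, double-stranded 60-nt probes: 5' GC cap, 34-nt variable region, 24-nt constant primer region; full probe sequence given). Purified or IVT nuclear receptor:RXRα heterodimers (3:1 NR:RXRα, mostly 270:90 nM) or homodimers were incubated for 1 h in PBS with 2% milk and no ligand, then detected with Alexa488 antibodies. Fluorescence from o1-orientation probes (~5 replicates averaged) was converted to z-scores against 500 random hg19 background probes. Variable regions are seed direct-repeat (DR0–DR5) sites, all their single-nucleotide variants and half-site ablations.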

Sequence	PBM binding z-score
CCTGCTAGGTCATGGTCTGCTAATCTACAGTATG	1.58
GCATATAGGTAATACAAGGCGAAAGTCCGATTGT	-0.126
CTACCAAGGTGAACAGGGTCGTTGATTACTATTC	5.66
GCTGCTAGGTCAGGTTGGGCAGCTAACGGGTACG	-0.00639
CGTGAAAGTTCAACTAAGGTAACGTAAAGCACGC	4.46
CTCGAGAGGTCGGTTGAGGTGAGTATACGGATAA	2.59
CCTAGTTGGTCAGGAGGTCATACACCGGATATGA	3.75
AATAGCAGGCCAAGGGTCACTCAAGATTAGTCCG	2.92
ACTCGGAGGAAAAAGGTCAGAGCTACGCCAGTGA	2.07
GCATATAGGAAATACAAGGTGAAAGTCCGATTGT	-0.189
ACAATTAGTTGAGACGAGGGCAACCGATAGGTTG	0.691
AGTCAAAGTTCAGGACGAGGTAACGCAAAGCACG	2.89
GCTAGCAGGCCATTGGGGTCACTCAATGACGGGC	6.04
CGAGCTAGGTCAGAACAGGACAGTGAAGGATGAT	0.446
AGAATGAGGTTACCGAAGATCAGGGAAACGCTTG	1.53
GTTCCAAGGTGAATAGGTCGTTGATGAGTAGGCG	1.08
TTACCAAGGTGAGCTGAGGACGTTGATCCAACTC	0.98
ATCTCTAGGTATAAGTTCAGTGAATCCCGAGGAT	0.837
GCTGCTAGGTCAGGTTAGTCAGCTAACGGGTACG	0.235
CCTAGGAGGCCAATCTGGGTCACTCAAGGCTTGA	1.21

Sequence	PBM binding z-score
ACTAGTTGGTCAGCTGAGGCCACACACAATTCGG	0.307
GCTTACGGGCCAAAGGTTATAGCATGAATAGAAT	0.816
ATATGTAGGTTACATCCGGGTAATTCAGGCTATG	0.536
CTTCCAAGGTGAACAAGGTCGTTGATTACTATTC	6.21
ATATGTATGTTACATCCGGGTCATTCAGGCTATG	3.02
AATCGGAGGACAAAGGTCAGAGCTACGCCAGTGA	3.23
CCGCCTGGGGCAAAGGTTACCATACTCAGTACGA	1.48
AGTCAAAGTTCAGGACGGGGTAACGTAAAGCACG	3.34
GGAACGAGGGCAAAGTTGGTAGCATCTGTCGACG	1.14
TAGCCTAGGTCATGCGGACCAGTATAGTGTCGGC	1.99
CTCGAAAGGTCGTGTTCAGGTGAGTATACCAAAC	3.35
TCTGCTAGATCAACGATGGTCAGCTAATCTGCTA	-0.489
CGATCTAGGTCAGAACAGGACAGTGAAGGATGAT	0.316
CGAACTAGGTCATCCCGGACAGTGAATACATTGA	3.63
TGAATGAGGATAAAGATCAGGGAACGTGGCGTCG	-0.375
CTCGAAAGGTCGTGCGCAGGTGAGTATACCAAAC	3.64
CCTACTGGGCCATAAAGGTCATTGATGCCGATAA	4.93
CATAAAGGGTCAGCTAGGCCAGAGTAGGGACGGC	4.05
TAGCGTAGGTCATGCGGGCCAGTATAGTGTCGGC	3.33
CGTTACGGGTCACTCCAGGTTATAGCATCGGAGT	4.5
